Test results published in PubChem BioAssay AID623911 (Vanderbilt High Throughput Screening Facility, 2012).
Among all 2,100 compounds or so, about 770 (37%) were called active.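 The calls were made as follows: active = by-eye trace score of 1 for enhancers or -1 for inhibitors, so actives lie on both sides (some results past the limit were not filed as active); inactive = score 0, or 3 fluorescent, or 4 baseline rise.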 The list shows a part of the results.

These molecules were tested against G protein-activated inward rectifier potassium channel 2 (Homo sapiens) + G protein-activated inward rectifier potassium channel 1 (Homo sapiens) (UniProt P48051+P48549) (assay: GIRK1/2 thallium flux modulators, retest, confirmation, cell-based, HEK293 rmGlu8/hGIRK1/2, FluoZin-2 (AID 623911)). Details: HEK293 rmGlu8/hGIRK1/2, thallium flux FluoZin-2; actives lie on both sides; glutamate co-added at its EC20 level.
Chain of G protein-activated inward rectifier potassium channel 2 (Homo sapiens) + G protein-activated inward rectifier potassium channel 1 (Homo sapiens) (P48051 whole entry, looked up): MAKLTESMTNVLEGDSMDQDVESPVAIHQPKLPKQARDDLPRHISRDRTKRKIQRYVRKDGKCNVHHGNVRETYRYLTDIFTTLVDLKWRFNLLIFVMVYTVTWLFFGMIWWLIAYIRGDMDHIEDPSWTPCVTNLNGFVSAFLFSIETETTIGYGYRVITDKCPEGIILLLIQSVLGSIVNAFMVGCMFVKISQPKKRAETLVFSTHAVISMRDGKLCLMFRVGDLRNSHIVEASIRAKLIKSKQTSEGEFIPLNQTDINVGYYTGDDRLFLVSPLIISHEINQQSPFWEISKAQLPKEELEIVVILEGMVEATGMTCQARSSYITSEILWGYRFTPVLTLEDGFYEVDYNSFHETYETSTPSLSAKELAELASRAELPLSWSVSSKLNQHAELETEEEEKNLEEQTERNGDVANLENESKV
Chain of G protein-activated inward rectifier potassium channel 2 (Homo sapiens) + G protein-activated inward rectifier potassium channel 1 (Homo sapiens) (P48549 whole entry, looked up): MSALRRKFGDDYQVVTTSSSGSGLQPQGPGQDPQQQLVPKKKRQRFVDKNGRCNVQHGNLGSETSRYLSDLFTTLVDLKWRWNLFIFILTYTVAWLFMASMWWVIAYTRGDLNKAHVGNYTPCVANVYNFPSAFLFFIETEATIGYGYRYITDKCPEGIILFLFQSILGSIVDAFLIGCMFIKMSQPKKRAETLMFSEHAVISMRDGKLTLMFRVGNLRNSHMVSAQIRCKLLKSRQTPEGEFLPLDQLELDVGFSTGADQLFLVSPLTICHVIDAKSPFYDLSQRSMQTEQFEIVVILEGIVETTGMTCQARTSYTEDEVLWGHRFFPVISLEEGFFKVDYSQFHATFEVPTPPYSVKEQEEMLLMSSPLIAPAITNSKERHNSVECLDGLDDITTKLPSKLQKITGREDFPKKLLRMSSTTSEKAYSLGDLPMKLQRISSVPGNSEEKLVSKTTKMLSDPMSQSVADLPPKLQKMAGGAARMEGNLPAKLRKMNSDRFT
For CCOC(=O)c1c(NS(=O)(=O)Cc2ccccc2)sc2c1CCCC2, the manual score was 1 (active).
For CC(=O)c1cccc(NC(=O)CCOc2ccccc2)c1, the manual score was 0 (inactive).
For O=S(=O)(c1ccccc1)N1CCN(C(=S)Nc2ccc(F)cc2)CC1, the manual score was 0 (inactive).
For CCOC(=O)c1ccc(NC(=O)Nc2ccc(OC)c(OC)c2)cc1, the manual score was 0.5 (inactive).
In the case of CCn1c(SCC(N)=O)nc2sc3c(c2c1=O)CCCC3, the manual score is reported as 1 (active).
Cc1nc2ccccn2c1-c1csc(NCc2ccco2)n1 was tested, and the manual score was -1 (active).
In the case of CC(c1ccc(F)cc1)n1c(-c2ccc3ccccc3n2)n[nH]c1=S (configuration not stated), the manual score is reported as 0.5 (inactive).
With S=c1[nH]cnc2scc(-c3ccccc3)c12 the manual score was 1 (active).
With O=C(CC(=O)Nc1ccccn1)Nc1ccccn1 the manual score was 0 (inactive).
In the case of CC1=NN(/C(=N\c2nnc(C)s2)Nc2ccccc2)[C@H](c2cccc3ccccc23)S1, the manual score is reported as 0 (inactive).
In the case of CCCCn1c(-c2ccc(Cl)cc2)nc2c(=O)n(C)c(=O)[nH]c21, the manual score is reported as 0 (inactive).
With C=CCn1c(N)c(C(=O)OC(C)(C)C)c2nc3ccccc3nc21 the manual score was 0 (inactive).
In the case of O=C(O)c1ccccc1C(=O)Nc1ccc(-c2csc(-c3ccccc3)n2)cc1, the manual score is reported as 0 (inactive).
With COc1ccc(Cn2nnnc2C(c2ccc(F)cc2)N2CCN(C3CCCC3)CC2)cc1 (configuration not stated) the manual score was -1 (active).
In the case of COC(=O)c1ccc(-n2c(C)cc(C(=O)CSc3ccc(NC(C)=O)cc3)c2C)cc1, the manual score is reported as 1 (active).
For CC(C)N(Cc1nc(-c2ccccc2)no1)C(=O)CSc1ccccc1, the manual score was 0 (inactive).
For O=C(NNS(=O)(=O)c1cc(Cl)cc(Cl)c1)c1sccc1-n1cccc1, the manual score was 1 (active).
In the case of Nc1nnc(C(=O)c2ccccc2N)s1, the manual score is reported as 0 (inactive).
For Cc1cc(C)c(NC(=O)c2ccc(S(=O)(=O)N(C)C)cc2)c(C)n1, the manual score was 0 (inactive).
CCC1CCCCN1C(=O)CSc1nnc(-c2ccco2)o1 (configuration not stated) was tested, and the manual score was 0 (inactive).
CCN(CC)c1ccc2cc(-c3nc4ccccc4[nH]3)c(=O)oc2c1 was tested, and the manual score was 3 (inactive).
In the case of COc1ccccc1NC(=S)NCCc1ccc(Cl)cc1, the manual score is reported as 0 (inactive).
Cc1ccccc1OCC(=O)N/N=C/c1cccn1C was tested, and the manual score was 1 (active).
With CCOC(=O)N1CCN(C(=O)CSc2ncnc3ccccc23)CC1 the manual score was 0 (inactive).
For N#Cc1ccc(-c2csc(NC3=NCCCCC3)n2)cc1, the manual score was -1 (active).
With COc1ccc(S(=O)(=O)N(CC(=O)N2CCN(c3ccccc3)CC2)c2ccccc2)cc1 the manual score was 0 (inactive).
With Cc1cc(C)c2c(c1)/C(=N/NC(=S)Nc1ccc(F)cc1)CCC2 the manual score was 0 (inactive).
In the case of Fc1cccc(-n2c(-c3ccco3)nc3nc4ccccc4nc32)c1, the manual score is reported as 0 (inactive).
CN(C)Cc1c(O)ccc2occ(C(O)c3ccccc3)c12 (configuration not stated) was tested, and the manual score was -1 (active).
In the case of CC(C)NC(=O)c1nc2ccccc2s1, the manual score is reported as 0 (inactive).
With CCCSc1nc2sc3c(c2c(=O)[nH]1)CCN(Cc1ccccc1)C3 the manual score was 3 (inactive).
In the case of CC(C)(C)c1ccc(OCCON2C(=O)CCC2=O)c(Cl)c1, the manual score is reported as 0 (inactive).
For Cc1cccc2c(=O)cc(C)n(CC(=O)N3CCCCC3)c12, the manual score was 0 (inactive).
In the case of O=C(c1ccccc1)N1CCCc2ccccc21, the manual score is reported as 0 (inactive).
O=C(COC(=O)c1cccc(N2C(=O)c3ccccc3C2=O)c1)Nc1ccccc1 was tested, and the manual score was 0 (inactive).
With Cc1ccn2c(NC3CCCCC3)c(C(C)C)nc2c1 the manual score was -1 (active).
With O=C1CC(c2ccco2)Sc2nc3ccccc3n21 (configuration not stated) the manual score was 0 (inactive).
With CC1CCCC(NC(=S)NC(=O)c2ccccc2Br)C1C (configuration not stated) the manual score was 0 (inactive).
With CC12CC3CC(C)(C1)CC(C(=O)NC(=S)N1CCOCC1)(C3)C2 the manual score was 0.5 (inactive).
With OC(c1ccccc1)C1CN(Cc2ccccc2)CCC1(O)c1ccccc1 (configuration not stated) the manual score was -1 (active).
With CCCCCCn1c(=O)[nH]c2nc3cc(N)ccc3nc2c1=O the manual score was 3 (inactive).
With O=C(/C=C/c1cccs1)NC(=S)NNC(=O)Cc1cccs1 the manual score was 0 (inactive).
For CN(CCNC(=O)c1cc2c(=O)n(C)c3ccccc3c2n1C)Cc1ccccc1, the manual score was -1 (active).
In the case of Cc1ccc(C)c(-n2nnnc2SCC(=O)Nc2cccc(-c3nnc4n3CCCCC4)c2)c1, the manual score is reported as 3 (inactive).
With CCOC(=O)c1cnc(SCC(=O)Nc2nc(C)c(C)s2)nc1N the manual score was 0 (inactive).
In the case of CCN(C(=O)CSc1nc2ccccc2n1CCc1ccccc1)C1CCS(=O)(=O)C1 (configuration not stated), the manual score is reported as 0 (inactive).
In the case of O=C(Nc1nc2ccc(Cl)cc2s1)c1ccc(Br)o1, the manual score is reported as 0 (inactive).
With CCCN(CC1CC1)C(=S)Nc1ccc(Oc2ccccc2)cc1 the manual score was 1 (active).
With CCOC(=O)C(Cc1ccccc1)NC(=O)Cn1nnc(-c2ccccc2)n1 (configuration not stated) the manual score was 1 (active).
In the case of COc1ccccc1NC(=O)c1cc(C(=O)Nc2ccccc2OC)cc(N2C(=O)CCC2=O)c1, the manual score is reported as 0 (inactive).
Cc1cc2[nH]c(=O)c3ccccc3n2n1 was tested, and the manual score was 0 (inactive).
With CC(Oc1ccc(Cl)cc1)C(=O)N/N=C/c1ccsc1 (configuration not stated) the manual score was 1 (active).
With CC(=O)c1sc(NC(=O)c2cc(-c3ccccc3)nn2-c2ccccc2)nc1C the manual score was 1 (active).
COC(=O)c1cc(CSc2nc3ccc(C)cc3[nH]2)oc1C was tested, and the manual score was -1 (active).
O=C(O)CCC(=O)NC1CCCCCCC1 was tested, and the manual score was 0 (inactive).
For O=C1c2ccccc2NC(c2ccc(-c3ccc(Br)cc3)o2)N1O (configuration not stated), the manual score was 0.5 (inactive).
In the case of Cc1c(C(=O)O)[nH]c2c1C(=O)CC(c1ccc(Cl)cc1)C2 (configuration not stated), the manual score is reported as 0 (inactive).
With CCCC(=O)Nc1ccc(NC(=O)C23CC4CC(CC(C4)C2)C3)cn1 the manual score was 0 (inactive).
O=c1c2ccc(Cl)cc2nc(-c2cccc(C(F)(F)F)c2)n1O was tested, and the manual score was 1 (active).
In the case of CC(/C=C\c1cccnc1)=C/C(=O)O, the manual score is reported as 0 (inactive).
In the case of CC(C)CCn1c(SCC#N)nc2c(sc3ccccc32)c1=O, the manual score is reported as 0 (inactive).
For Cc1cc([N+](=O)[O-])ccc1-c1ccc(C2Nc3ccccc3C(=O)N2O)o1 (configuration not stated), the manual score was 0 (inactive).
For COc1ccc(C(=O)Nc2ccc(Oc3ncnc4sc(-c5ccccc5)cc34)cc2)cc1OC, the manual score was 0 (inactive).
CCCn1c(SC(C(=O)Nc2cc(C)ccc2OC)c2ccccc2)nc2ccccc2c1=O (configuration not stated) was tested, and the manual score was 0 (inactive).
In the case of CCN(Cc1ccccc1)C(c1ccccn1)c1nnnn1C1CCCCC1 (configuration not stated), the manual score is reported as -1 (active).
For C=CCCCCCCCCc1nc(=S)[nH][nH]1, the manual score was 1 (active).
C=C(C)CNC(=S)N/N=C1\CCCCc2ccccc21 was tested, and the manual score was 0 (inactive).
Cc1ccc(-c2cnc(NC(=O)CCC(=O)N3CCCCC3)n2C)cc1 was tested, and the manual score was 0 (inactive).
CCc1cccc(NC(=O)NC2CCCCC2)c1 was tested, and the manual score was 0.5 (inactive).
For CCOC(=O)C1=C(CC)Nc2ccccc2N=C1NC(=O)Nc1ccc(Cl)c(Cl)c1, the manual score was 1 (active).
In the case of C=CCOn1c(=O)c(-c2cccs2)[n+]([O-])c2ccccc21, the manual score is reported as 3 (inactive).
For CC1(C)Cc2ccccc2C(/C(=N\Nc2cccc(Cl)c2)C(N)=O)=N1, the manual score was 0 (inactive).
With COc1ccc(-c2cc(C(F)(F)F)c3c(n2)sc2c(O)cc(=O)[nH]c23)c(OC)c1 the manual score was -0.5 (inactive).
O=C(N/C(=N\O)c1ccccc1)Nc1ccc(Cl)cc1 was tested, and the manual score was 0 (inactive).
In the case of COC(=O)[C@H](Cc1ccccc1)NC(=O)NCCC1=CCCCC1, the manual score is reported as 1 (active).
In the case of CCOc1cc(/C=N/NC(=O)CNc2cccc(C)c2)ccc1OC(=O)c1ccccc1, the manual score is reported as 0 (inactive).
With CCn1c(N)c(C(=O)NCc2ccco2)sc1=S the manual score was 0 (inactive).
In the case of CC1(C)CC(=S)Nc2ccccc2S1, the manual score is reported as 0 (inactive).
In the case of CCOC(=O)c1c(NS(=O)(=O)c2cccc(OC)c2)sc2c1CCC2, the manual score is reported as 1 (active).
In the case of COc1ccc(OC)c(-c2c3cc(O)c(=O)cc-3oc3cc(O)c(O)cc23)c1, the manual score is reported as 0 (inactive).
With COC(=O)c1cccc(NC(=S)Nc2cccc(Cl)c2Cl)c1 the manual score was 0 (inactive).
In the case of COc1ccc(-n2c(=S)[nH]c3ccccc32)cc1, the manual score is reported as 0 (inactive).
O=C(COc1ccccc1Cl)NC(=S)N1CCc2ccccc21 was tested, and the manual score was 1 (active).
With O=C(NC(=S)Nc1ccccn1)c1ccco1 the manual score was 1 (active).
In the case of CC(=C/c1ccccc1)/C=N/n1c(-c2ccco2)n[nH]c1=S, the manual score is reported as 0 (inactive).
CCCOc1ccc(NCC(=O)Nc2ccc(C)cc2C)cc1 was tested, and the manual score was 0 (inactive).
With O=C(Nc1nnc(SCc2ccc(F)cc2)s1)C1CC(=O)N(c2ccc3c(c2)OCCO3)C1 (configuration not stated) the manual score was 0 (inactive).
For Cn1c(SCC(=O)c2cc3ccccc3o2)nnc1-c1ccccc1, the manual score was 0 (inactive).
For CCCOC(=O)c1ccc(-c2c(C)noc2-c2ccc(OC)cc2O)o1, the manual score was 0 (inactive).
With O=c1[nH]c(NCCO)nc2c1C1(CCCCC1)Cc1ccccc1-2 the manual score was 0 (inactive).
COc1cc(CNCCc2c[nH]c3ccccc23)ccc1OCc1ccc(F)cc1 was tested, and the manual score was -1 (active).
With O=C1Nc2cc(S(=O)(=O)N3CCCC3)ccc2N2CCCC12 (configuration not stated) the manual score was 0 (inactive).
With S=C(Nc1cccc(Br)c1)c1ccccc1 the manual score was 0 (inactive).
With O=C(NC(=S)N1CCc2ccccc21)c1ccccc1 the manual score was 1 (active).
For CC(C)CNC(=S)NC(=O)c1ccc(Cl)cc1Cl, the manual score was 1 (active).
CCCOC(=S)NC(=O)c1sc2ccccc2c1Cl was tested, and the manual score was 1 (active).
For Cc1ccc(-n2[nH]c(C)c(C=Nc3cc(C)ccn3)c2=O)cc1, the manual score was 0 (inactive).
With COc1ccc2nc(/N=C/c3c(C)[nH]n(-c4ccc(C)cc4C)c3=O)sc2c1 the manual score was 1 (active).
In the case of CCN(CC)C(=O)CSc1nc2ccccc2c(=O)n1-c1ccccc1OC, the manual score is reported as 0 (inactive).
In the case of COc1cccc2[nH]c3c(N4CCCC(C)C4)ncnc3c12 (configuration not stated), the manual score is reported as -1 (active).
For CN1CC=C2C(C#N)=C(N)C(C#N)(C#N)[C@H](c3cccc(Cl)c3)C2C1 (some centres not stated), the manual score was 3 (inactive).
In the case of Cc1cc(NC(=O)Nc2ccccc2)n(-c2ccccc2)n1, the manual score is reported as 1 (active).
S=c1[nH]nc(CSCc2ccc(Cl)cc2Cl)n1-c1ccccc1 was tested, and the manual score was 0 (inactive).
In the case of O=C(N/N=C1/C(=O)c2cccc3cccc1c23)c1ccc(Cl)cc1, the manual score is reported as 1 (active).
For Clc1ccc2c(c1)C(N1CCNCC1)Cc1ccccc1S2 (configuration not stated), the manual score was -1 (active).
In the case of CCN(CC)CCN1C(=O)c2oc3ccccc3c(=O)c2C1c1ccc(F)cc1 (configuration not stated), the manual score is reported as 0 (inactive).
With CC1CCCC(NC(=S)Nc2ccc(SC(F)F)cc2)C1C (configuration not stated) the manual score was 1 (active).
